A number with no mark means an inactive call. Results filed as inconclusive are left out. Activity calls are given as the source filed them.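 How the source made its calls, unless noted: active means compounds whose dose series gives a full or clear partial fitted curve of increased nuclear translocation; inconclusive means weak partial curve or effect only at the top dose; inactive means no dose-dependent translocation response.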
What was measured:
[1] = Stat Signaling Pathway (AID 446; active means well fitted curve in either direction with a large enough effect, not every such curve was filed as active;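 further: ME-180 cervical cancer cells given 40 pM IL-6 alongside compound; SIE-controlled beta-lactamase reporter measured as 460/530 nm FRET emission ratio; on the % scale 0 is the no-effect control and ±100 the full control effect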); settings: ME-180 SIE beta-lactamase reporter, IL-6 stimulated, 5 h; at 17.2 µM (top of the series) unless noted
In short: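 ME-180 SIE-bla cells; overnight plating; cpd + IL-6 40 pM, 5 h, 37 C; LiveBLAzer 2.5 h RT; 460/530 nm emission ratio. Normalized to 300 pM IL-6 and 125 nM JAK inhibitor controls.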

[2] = target: Glucocorticoid receptor (Homo sapiens) (UniProt P04150); assay: GR-GFP Redistribution (AID 450); further: potency means the concentration at half of the fitted maximal effect
Glucocorticoid receptor (Homo sapiens), sequence (P04150 whole entry, looked up, the tested form may be a part): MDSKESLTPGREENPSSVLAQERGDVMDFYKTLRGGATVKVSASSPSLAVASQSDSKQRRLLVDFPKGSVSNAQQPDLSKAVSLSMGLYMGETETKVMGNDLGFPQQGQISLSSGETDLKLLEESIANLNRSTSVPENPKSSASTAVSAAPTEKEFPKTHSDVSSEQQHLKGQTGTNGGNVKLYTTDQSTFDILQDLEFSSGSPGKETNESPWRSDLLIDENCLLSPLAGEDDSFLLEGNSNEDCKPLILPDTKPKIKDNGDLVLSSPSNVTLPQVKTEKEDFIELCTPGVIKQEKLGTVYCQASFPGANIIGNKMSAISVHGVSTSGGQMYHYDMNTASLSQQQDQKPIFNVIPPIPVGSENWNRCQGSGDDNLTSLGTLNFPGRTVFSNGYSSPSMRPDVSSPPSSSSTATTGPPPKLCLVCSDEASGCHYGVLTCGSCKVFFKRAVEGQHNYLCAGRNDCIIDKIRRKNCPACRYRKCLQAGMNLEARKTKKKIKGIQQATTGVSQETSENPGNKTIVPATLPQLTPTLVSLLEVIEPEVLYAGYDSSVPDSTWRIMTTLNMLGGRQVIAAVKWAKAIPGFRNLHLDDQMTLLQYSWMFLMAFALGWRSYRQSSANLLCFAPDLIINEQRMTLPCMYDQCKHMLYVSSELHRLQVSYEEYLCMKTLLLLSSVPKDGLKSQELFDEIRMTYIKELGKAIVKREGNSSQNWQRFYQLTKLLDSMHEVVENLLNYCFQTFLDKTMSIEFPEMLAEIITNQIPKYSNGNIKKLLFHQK

[3] = target: Glucocorticoid receptor (Homo sapiens) (UniProt P04150); assay: GR-EFC Redistribution (AID 451; calls by dose curve; further: potency means the concentration at half of the fitted maximal effect); settings: CHO-K1 GR-EFC translocation, beta-gal luminescence, 2 h
In short: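 CHO-K1 cells expressing nuclear EA and GR-ED fragments of b-gal; compounds titrated up to 46 uM final, 2 h at 37 C. GR nuclear translocation read as complemented b-gal luminescence after 1 h RT detection.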

[4] = target: Guanine nucleotide-binding protein G(i) subunit alpha-1 (Homo sapiens) (UniProt P63096); assay: qHTS Assay for Inhibitors of RGS12 GoLoco Motif Activity (Green Fluorophore) (AID 879; active means well fitted curve in the direction sought with a large enough effect; an effect the other way counts as inactive or inconclusive;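 further: 0% = labeled peptide with Gαi1 and full inhibition = labeled peptide alone without protein; negative values mean loss of peptide binding seen as reduced polarization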)
Guanine nucleotide-binding protein G(i) subunit alpha-1 (Homo sapiens), sequence (P63096 whole entry, looked up): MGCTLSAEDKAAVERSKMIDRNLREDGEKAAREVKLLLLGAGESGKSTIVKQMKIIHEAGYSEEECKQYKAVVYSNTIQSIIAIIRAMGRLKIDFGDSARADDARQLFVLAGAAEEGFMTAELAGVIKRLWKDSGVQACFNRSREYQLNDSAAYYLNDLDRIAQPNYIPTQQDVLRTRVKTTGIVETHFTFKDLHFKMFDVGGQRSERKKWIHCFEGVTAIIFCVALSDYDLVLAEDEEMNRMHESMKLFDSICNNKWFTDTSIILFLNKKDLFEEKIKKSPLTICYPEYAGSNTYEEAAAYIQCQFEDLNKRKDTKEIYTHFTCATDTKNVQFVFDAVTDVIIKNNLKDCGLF
In short: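 Fluorescence polarization assay: 50 nM Gαi1 with 10 nM FITC-labeled RGS12 GoLoco peptide in 10 mM Tris pH 7.5, 150 mM NaCl, 0.1 mM GDP, 0.05% NP40, 10 min at room temperature with compound.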

[5] = qHTS Assay for Identification of Small Molecule Antagonists for NFkB Signaling Pathway (AID 895; active means well fitted inhibition curve with a large enough effect in the signal ratio, with a control signal flat, not every such curve was filed as active; the % refers to the signal ratio; further: potency means the concentration at half of the fitted maximal effect)
In short: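 ME-180 NFkB-bla cells (beta-lactamase under NFkB response element), plated overnight, treated with compound then 10 pM TNF alpha (about EC50) for 5 hrs at 37 C. LiveBLAzer FRET read at 460/530 nm emission, 405 nm excitation.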

[6] = target: Muscarinic acetylcholine receptor M1 (Rattus norvegicus) (UniProt P08482); assay: qHTS Assay for Antagonists of Acetylcholine Muscarinic M1 Receptor: Kinetic Measurement of Intracellular Calcium Response (AID 943; active means well fitted curve in the direction sought with a large enough effect; an effect the other way counts as inactive or inconclusive; further: nearly all actives have a fitted effect of over 75% in size; further: potency means the concentration at half of the fitted maximal effect)
Muscarinic acetylcholine receptor M1 (Rattus norvegicus), sequence (P08482 whole entry, looked up): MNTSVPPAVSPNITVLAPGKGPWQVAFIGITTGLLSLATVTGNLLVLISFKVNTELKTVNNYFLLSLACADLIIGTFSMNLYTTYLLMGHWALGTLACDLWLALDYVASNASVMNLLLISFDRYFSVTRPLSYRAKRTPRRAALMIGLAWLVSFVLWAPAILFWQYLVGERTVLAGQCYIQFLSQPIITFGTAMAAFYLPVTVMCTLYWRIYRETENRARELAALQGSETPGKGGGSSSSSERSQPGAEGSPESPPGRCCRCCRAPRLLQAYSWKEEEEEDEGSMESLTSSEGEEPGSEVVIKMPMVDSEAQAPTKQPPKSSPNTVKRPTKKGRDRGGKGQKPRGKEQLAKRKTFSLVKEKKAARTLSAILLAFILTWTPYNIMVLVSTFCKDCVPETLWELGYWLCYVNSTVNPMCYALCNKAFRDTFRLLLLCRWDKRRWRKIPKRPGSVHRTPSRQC
In short: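 Rat M1-CHO cells, 2000/well, overnight → Fluo-4 no-wash dye with probenecid, 1 h 37C → compound 10 min, room temp → basal read 6 s → carbachol EC80 (100 nM) → 4 min kinetic read; peak/basal.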

[7] = target: Pyruvate kinase (Leishmania mexicana) (UniProt Q27686); assay: qHTS Validation Assay for Inhibitors of Leishmania Mexicana Pyruvate Kinase (AID 945; active means well fitted curve in the direction sought with a large enough effect; an effect the other way counts as inactive or inconclusive;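 further: 0% = DMSO only neutral control wells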)
Pyruvate kinase (Leishmania mexicana), sequence (Q27686 2-499 E452W): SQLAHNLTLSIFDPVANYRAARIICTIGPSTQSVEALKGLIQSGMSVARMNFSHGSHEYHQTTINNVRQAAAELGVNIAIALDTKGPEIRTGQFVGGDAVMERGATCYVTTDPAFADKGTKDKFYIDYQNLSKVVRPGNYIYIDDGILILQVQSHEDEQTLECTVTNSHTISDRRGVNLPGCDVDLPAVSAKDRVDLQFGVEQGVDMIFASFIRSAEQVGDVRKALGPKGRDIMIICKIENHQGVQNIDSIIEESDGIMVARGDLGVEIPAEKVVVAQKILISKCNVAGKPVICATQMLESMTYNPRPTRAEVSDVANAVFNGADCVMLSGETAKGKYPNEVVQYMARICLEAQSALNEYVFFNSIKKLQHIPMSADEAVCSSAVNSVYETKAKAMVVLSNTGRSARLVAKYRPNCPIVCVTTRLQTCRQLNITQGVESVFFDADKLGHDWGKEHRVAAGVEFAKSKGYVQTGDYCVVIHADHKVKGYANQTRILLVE
In short: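 Mutant LmPYK (E451W), 0.2 nM, plus 0.5 mM PEP and 0.1 mM ADP in 50 mM imidazole pH 7.2 containing 0.01% Tween 20 and 0.05% BSA. Incubated 1 h at room temperature; luminescence via PKLight, normalized to DMSO.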

[8] = target: Pyruvate kinase PKM (Homo sapiens) (UniProt P14618); assay: qHTS Assay for Activators of Human Muscle Pyruvate Kinase (AID 954; active means well fitted curve in the direction sought with a large enough effect, not every such curve was filed as active;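 further: 0% = uninhibited enzyme and -100% = no enzyme or full thiadiazolimine inhibition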)
Pyruvate kinase PKM (Homo sapiens), sequence (P14618 whole entry, looked up): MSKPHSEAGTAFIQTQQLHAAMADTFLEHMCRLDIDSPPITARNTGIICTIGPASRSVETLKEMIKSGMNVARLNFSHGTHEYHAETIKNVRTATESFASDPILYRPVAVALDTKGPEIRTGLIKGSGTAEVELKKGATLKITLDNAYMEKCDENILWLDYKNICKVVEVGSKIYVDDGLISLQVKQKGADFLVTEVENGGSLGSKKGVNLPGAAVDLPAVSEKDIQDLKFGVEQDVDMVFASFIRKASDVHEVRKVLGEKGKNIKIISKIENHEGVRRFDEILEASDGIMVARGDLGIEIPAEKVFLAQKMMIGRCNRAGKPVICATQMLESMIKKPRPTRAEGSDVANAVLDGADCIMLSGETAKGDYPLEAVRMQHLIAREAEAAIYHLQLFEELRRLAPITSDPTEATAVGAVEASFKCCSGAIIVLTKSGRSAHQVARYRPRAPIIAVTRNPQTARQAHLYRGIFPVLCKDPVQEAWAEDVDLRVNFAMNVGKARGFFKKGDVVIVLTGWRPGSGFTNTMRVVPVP
In short: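 Luminescence from a luciferase ATP-detection/stop reagent reported PKM2 activity. Reactions contained 0.1 nM purified human enzyme, 0.5 mM PEP, 0.1 mM ADP and 7 mM MgCl2 at pH 7.2, run 1 h at RT.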

[9] = target: Alpha-galactosidase A (Homo sapiens) (UniProt P06280); assay: Counterscreen for Glucocerebrosidase Inhibitors: qHTS Assay for Human alpha-Galactosidase at pH 4.5 (AID 992; active means well fitted curve in the direction sought with a large enough effect; an effect the other way counts as inactive or inconclusive; further: 0% is about no effect)
Alpha-galactosidase A (Homo sapiens), sequence (P06280 whole entry, looked up): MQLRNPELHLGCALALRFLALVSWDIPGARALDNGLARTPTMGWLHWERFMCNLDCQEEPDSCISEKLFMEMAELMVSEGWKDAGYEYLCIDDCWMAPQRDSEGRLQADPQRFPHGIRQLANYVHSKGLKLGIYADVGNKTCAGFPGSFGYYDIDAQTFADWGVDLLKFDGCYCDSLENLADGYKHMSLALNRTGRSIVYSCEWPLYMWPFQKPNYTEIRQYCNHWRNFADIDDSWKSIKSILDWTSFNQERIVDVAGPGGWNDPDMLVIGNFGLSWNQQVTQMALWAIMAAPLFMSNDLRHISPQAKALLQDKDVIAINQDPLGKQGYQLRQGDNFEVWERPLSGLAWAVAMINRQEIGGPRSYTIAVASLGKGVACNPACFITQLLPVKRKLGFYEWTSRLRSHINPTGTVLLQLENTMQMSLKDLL
In short: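 Enzyme at 2 nM final was combined with compound (0.7 nM to 77 uM) and 80 uM 4-methylumbelliferyl alpha-D-galactopyranoside in 50 mM citric acid, 0.005% Tween-20, pH 4.5. After 20 min at room temperature, fluorescence was read (Ex 365/Em 440 nm); AC50 came from Hill fits.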

[10] = target: alpha-glucosidase (Oryza sativa, rice) (UniProt Q653V4); assay: Counterscreen for Glucocerebrosidase Inhibitors: qHTS Assay for Rice alpha-Glucosidase at pH 5.0 (AID 997; active means well fitted curve in the direction sought with a large enough effect; an effect the other way counts as inactive or inconclusive;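 further: 0% = full activity with enzyme and -100% = basal without enzyme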)
In short: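 Rice alpha-glucosidase (4 nM final) with 400 uM 4-methylumbelliferyl-alpha-D-glucopyranoside in citrate buffer pH 5.0, 20 min at room temperature, stopped at pH 10; fluorescence 365/440 nm, compounds 0.7 nM–77 uM, AC50 from Hill fits.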

[11] = target: Muscarinic acetylcholine receptor M1 (Rattus norvegicus) (UniProt P08482); assay: qHTS Assay for Antagonists of Acetylcholine Muscarinic M1 Receptor: Measurement of IP-One Response (AID 944; active means well fitted curve in the direction sought with a large enough effect; an effect the other way counts as inactive or inconclusive; further: potency means the concentration at half of the fitted maximal effect; nearly all actives have a fitted effect of over 75% in size)
In short: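 M1-CHO (rat), 2000 cells/well, overnight recovery; cpd 10 min; carbachol EC80 (200 nM), 30 min, HEPES buffer + 50 mM LiCl pH 7.4; IP-One HTRF, Ex 337, Em 620/665 nm.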

[12] = target: Mitogen-activated protein kinase 10 (Mus musculus) (UniProt Q61831); assay: JNK3 AlphaScreen Assay (AID 530; active means well fitted curve in either direction with a large enough effect, not every such curve was filed as active;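 further: kinase came from lysate of stimulated human HepG2 cells; signal reports phosphorylation of biotinylated GST-cJun 1-79 at Ser73 with 10 µM ATP; on the % scale 0 is the no-effect control and ±100 the full control effect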)
In short: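 Pre-activated (IL-1β/TNFα) JNK3 in HepG2 lysates phosphorylates biotin-GST-cJun(1-79), 10 uM ATP; anti-phospho-cJun(Ser73) AlphaScreen read at room temperature, pH 7.6 Tris buffer. Compounds pre-incubated 15 min as titrations.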

[13] = target: Cytochrome P450 2C9 (Homo sapiens) (UniProt P11712); assay: qHTS Assay for Inhibitors and Substrates of Cytochrome P450 2C9 (AID 883; active means well fitted curve in the direction sought with a large enough effect; an effect the other way counts as inactive or inconclusive; further: potency means the concentration at half of the fitted maximal effect; nearly all actives have a fitted effect of over 60% in size)
Cytochrome P450 2C9 (Homo sapiens), sequence (P11712 whole entry, looked up): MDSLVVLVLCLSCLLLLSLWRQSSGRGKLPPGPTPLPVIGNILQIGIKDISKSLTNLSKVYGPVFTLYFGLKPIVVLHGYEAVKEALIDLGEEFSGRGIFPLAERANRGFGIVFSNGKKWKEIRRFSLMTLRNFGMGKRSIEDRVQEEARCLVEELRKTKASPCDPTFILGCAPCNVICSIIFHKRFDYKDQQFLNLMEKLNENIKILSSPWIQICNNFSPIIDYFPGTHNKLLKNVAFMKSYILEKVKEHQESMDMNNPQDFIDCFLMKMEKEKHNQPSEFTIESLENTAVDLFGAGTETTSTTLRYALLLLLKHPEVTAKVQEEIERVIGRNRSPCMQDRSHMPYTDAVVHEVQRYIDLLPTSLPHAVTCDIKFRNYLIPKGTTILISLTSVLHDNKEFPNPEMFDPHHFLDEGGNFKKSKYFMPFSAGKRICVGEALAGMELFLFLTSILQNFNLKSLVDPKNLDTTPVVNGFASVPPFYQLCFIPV
In short: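 Human CYP2C9 (10nM) with Luciferin-H at 100uM (its KM) in 25mM KPO4; compound preincubated 10 min at 37C, then NADPH regeneration for 60 min at 37C. Luciferin read by luminescence after detection reagent; normalized to 57uM sulphaphenazole as full inhibition.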

[14] = target: Cytochrome P450 2D6 (Homo sapiens) (UniProt P10635); assay: qHTS Assay for Inhibitors and Substrates of Cytochrome P450 2D6 (AID 891; active means well fitted curve in the direction sought with a large enough effect; an effect the other way counts as inactive or inconclusive;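 further: luciferin methyl ether substrate demethylated by CYP2D6 with NADPH regeneration; on the % scale 0 is the no-effect control and ±100 the full control effect; nearly all actives have a fitted effect of over 60% in size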)
Cytochrome P450 2D6 (Homo sapiens), sequence (P10635 whole entry, looked up): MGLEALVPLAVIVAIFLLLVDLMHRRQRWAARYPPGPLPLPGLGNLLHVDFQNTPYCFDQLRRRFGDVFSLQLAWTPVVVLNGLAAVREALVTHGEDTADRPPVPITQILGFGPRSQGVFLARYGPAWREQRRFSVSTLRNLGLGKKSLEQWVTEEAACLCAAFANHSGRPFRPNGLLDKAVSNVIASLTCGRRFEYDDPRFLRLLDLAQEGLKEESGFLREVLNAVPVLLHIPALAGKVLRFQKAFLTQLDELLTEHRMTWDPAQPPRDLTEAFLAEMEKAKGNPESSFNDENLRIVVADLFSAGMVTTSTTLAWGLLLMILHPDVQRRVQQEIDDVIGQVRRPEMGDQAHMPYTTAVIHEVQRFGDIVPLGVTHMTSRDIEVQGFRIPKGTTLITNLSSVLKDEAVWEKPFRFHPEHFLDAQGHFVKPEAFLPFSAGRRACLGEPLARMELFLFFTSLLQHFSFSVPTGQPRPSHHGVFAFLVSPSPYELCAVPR
In short: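 Human CYP2D6 (5 nM) with 30 uM Luciferin-ME EGE (at Km) in 100 mM KPO4, compound preincubated 10 min, then NADPH regeneration system for 60 min at room temperature. Luciferin read by luminescence; normalized to 1.43 uM quinidine.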

In the case of COC(=O)c1ccccc1NC=C1C(=O)OC2(CCCCC2)OC1=O, the activity, negative = inhibition [1] is reported as 2.6% and the Potency [2] is reported as greater than 20.6 µM.

With CC1(C)CC(=O)C2=C(C1)Oc1nc3ccccc3cc1C2C(C#N)C#N (centres undefined) the activity, negative = inhibition [1] was -93% (active) and the Potency [2] was greater than 20.6 µM.

CCCOC(=O)CSC1=C(C#N)C(c2ccccc2OCC)C(C#N)C(=O)N1 (centres undefined) gave an activity, negative = inhibition [1] of -11.2% and a Potency [2] greater than 20.6 µM.

For Fc1ccc2[nH]c3c(N4CCN(c5ccccc5)CC4)ncnc3c2c1, the activity, negative = inhibition [1] was -93.2% (active) and the Potency [2] was greater than 20.6 µM.

Compound COc1ccc(C2C=C(c3ccc(C)cc3)Nc3ncnn32)cc1 (centres undefined) has an activity, negative = inhibition [1] of -14.5% and a Potency [2] greater than 20.6 µM.

Work on COc1cccc(-c2nc(N3CCCCC3C)c3ccccc3n2)c1O (centres undefined) yielded an activity, negative = inhibition [1] of -21.7% and a Potency [2] greater than 20.6 µM.

Work on CCOC(=O)c1[nH]c2ccc(Br)cc2c1NC(=O)CCN1CCC(C(=O)OCC)CC1 yielded an activity, negative = inhibition [1] of -11% and a Potency [2] greater than 20.6 µM.

N#CCSc1nc2c(c(=O)n1Cc1ccco1)C1(CCCC1)Cc1ccccc1-2 gave an activity, negative = inhibition [1] of -1.5% and a Potency [2] greater than 20.6 µM.

In the case of COC(=O)c1ccc(Cn2cnc3c(sc4nc(N5CCOCC5)c5c(c43)CCCC5)c2=O)o1, the activity, negative = inhibition [1] is reported as -11.4% and the Potency [2] is reported as greater than 20.6 µM.

For N#C[C@@H](Cc1ccc(O)c(O)c1)C(=O)N1CCc2ccccc21, the activity, negative = inhibition [1] was 26% [at 38 µM], the Potency [2] was greater than 46 µM and the Potency [3] was greater than 46 µM. The outcome [4] was “inactive”, the Potency [5] was 10 µM (active) and the Potency [6] was “inactive”. The Potency [7] was “inactive”, the outcome [8] was “inactive” and the outcome [9] was “inactive”. For the same compound, the outcome [10] was “inactive”.

With COc1ccc(C(=O)CCN2CCCCCC2)cc1 the activity, negative = inhibition [1] was -28.1% and the Potency [2] was greater than 20.6 µM.

Compound CCN(CC)CCOC(=O)c1c(C)n(C)c2ccc(OC)cc12 has an activity, negative = inhibition [1] of 11.9% and a Potency [2] greater than 20.6 µM.

With COC(=O)C1=C(C)NC(C)=C(C(=O)OCCN(C)Cc2ccccc2)[C@@H]1c1cccc([N+](=O)[O-])c1 the Potency [3] was greater than 46 µM, the outcome [4] was “inactive” and the Potency [6] was 3.16 µM (active). The Potency [11] was 17.8 µM (active), the Potency [7] was “inactive” and the outcome [8] was “inactive”. For the same compound, the outcome [9] was “inactive” and the outcome [10] was “inactive”.

In the case of CC(=O)O[C@H]1C(=O)[C@]2(C)[C@H]([C@H](OC(=O)c3ccccc3)[C@@]3(O)C[C@H](OC(=O)[C@@H](O)[C@@H](NC(=O)c4ccccc4)c4ccccc4)C(C)=C1C3(C)C)[C@]1(OC(C)=O)CO[C@@H]1C[C@@H]2O, the Potency [2] is reported as greater than 46 µM, the Potency [3] is reported as greater than 46 µM and the Potency [12] is reported as “inactive”.

In the case of CC(C)C1=CC2=CC[C@H]3[C@@](C)(CCC[C@]3(C)C(=O)O)[C@@H]2CC1, the Potency [2] is reported as greater than 46 µM, the Potency [3] is reported as greater than 46 µM and the Potency [12] is reported as “inactive”. For the same compound, the Potency [13] was 12.6 µM (active) and the Potency [14] was “inactive”.

COc1ccc2[nH]c3c(N4CCN(Cc5ccc6c(c5)OCO6)CC4)ncnc3c2c1 showed a Potency [2] greater than 20.6 µM.
